HEK293 viab = GF-AFC viability counterscreen for inhibitors of alpha-synuclein gene (SNCA) expression. HEK-293-SNCA-luc viability, GF-AFC fluorescence, 24 h. Potency, µM (highest dose often 57.1 µM), without a hit: top-dose activity change, negative = cytotoxicity, usual class: cytotoxic. hit rate 0.12% among 150,000. AID 1671193, 2021;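 also: potency is read from the fitted curve at half-maximal effect; 0% = DMSO-treated cells and -100% = medium-only wells without cells; nearly all actives have a fitted effect of over 30% in size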
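HEK-293-SNCA-luc cells (1500/well) plated 24 h, then exposed 24 h to a dilution series; GF-AFC added 30 min at 37C, fluorescence 405/540 nm; normalised to medium-only and DMSO wells, Hill fit.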
HEK cytotox = Cytotoxic Profiling in HEK 293 Cell Line of Diverse Libraries Using Quantitative High-Throughput Screening. HEK 293 viability, ATP luminescence (CellTiter-Glo), 48-72 h. Potency, µM (highest dose often 115 µM), inactives show top-dose activity change, negative = cytotoxicity, most hits filed as inhibitors. hit rate 6.6% among 94,000; also: potency is read from the fitted curve at half-maximal effect; % is scaled to controls: 0 for no effect and ±100 for the full control effect; nearly all actives have a fitted effect of over 60% in size
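HEK 293 cells at 250 cells/well were exposed to compounds by pintool transfer for 48 or 72 hr at 37 degree Celsius, 5% CO2. Viability was read as ATP-coupled luminescence with CellTiter-Glo after 10 min at room temperature.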
SNCA expr inh = Primary qHTS assay for inhibitors of alpha-synuclein gene (SNCA) expression | Potency, µM (doses to about 57.2 µM), without a hit: at the highest dose activity change, negative = inhibition, hits mostly inhibitors | hit rate 0.17% among 140,000 | HEK-293 SNCA-luciferase knock-in, luminescence, 24 h | AID 1671194, 2021;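 also: potency is read from the fitted curve at half-maximal effect; plate controls were DMSO cells for no effect and cell-free wells for full effect; nearly all actives have a fitted effect of over 45% in size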
IP6K1 inhibitor = Primary qHTS assay for small molecule inhibitors of Inositol hexaphosphate kinase 1 (IP6K1). Inositol hexakisphosphate kinase 1 (Homo sapiens), Q92551. IP6K1 kinase, ADP-Glo luminescence, 2 h; active compounds read low. activity change, % (series mostly up to about 58 µM). hit rate 0.81% among 140,000; in the data active = activity change below about -25%; also: % is scaled to controls: 0 for no effect and ±100 for the full control effect
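ADP-Glo luminescence measures ADP made by human IP6K1 during a 2 h RT reaction with ATP/IP6 (mix at 1.3 mM/130 uM); top library doses 57.5 and 19.1 uM final.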
3T3 cytotox = Cytotoxic Profiling in NIH 3T3 Cell Line of Diverse Libraries Using Quantitative High-Throughput Screening; Potency, µM (series often up to 96.7 µM), inactives show at the highest dose activity change, negative = cytotoxicity, hits mostly inhibitors; NIH 3T3 viability, CellTiter-Glo ATP luminescence, 48-72 h; hit rate 4.3% among 94,000; also: potency is read from the fitted curve at half-maximal effect; % is scaled to controls: 0 for no effect and ±100 for the full control effect; nearly all actives have a fitted effect of over 55% in size
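First NIH 3T3 cells are plated at 400 cells/well; next compound is pinned in; then plates incubate 48 or 72 hr at 37 °C; finally CellTiter-Glo is added and luminescence read after 10 min.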
FLuc inh-1 = Firefly luciferase inhibition profiling of diverse chemical library using quantitative high-throughput screening. Luciferin 4-monooxygenase (Photinus pyralis), P08659. purified P. pyralis luciferase, luminescence, biochemical. Potency, µM (top dose mostly 115 µM), actives largely listed as inhibitors. hit rate 2.5% among 76,000; also: potency is read from the fitted curve at half-maximal effect; % is scaled to controls: 0 for no effect and ±100 for the full control effect; nearly all actives have a fitted effect of over 65% in size
Target sequence (P08659 whole entry, looked up): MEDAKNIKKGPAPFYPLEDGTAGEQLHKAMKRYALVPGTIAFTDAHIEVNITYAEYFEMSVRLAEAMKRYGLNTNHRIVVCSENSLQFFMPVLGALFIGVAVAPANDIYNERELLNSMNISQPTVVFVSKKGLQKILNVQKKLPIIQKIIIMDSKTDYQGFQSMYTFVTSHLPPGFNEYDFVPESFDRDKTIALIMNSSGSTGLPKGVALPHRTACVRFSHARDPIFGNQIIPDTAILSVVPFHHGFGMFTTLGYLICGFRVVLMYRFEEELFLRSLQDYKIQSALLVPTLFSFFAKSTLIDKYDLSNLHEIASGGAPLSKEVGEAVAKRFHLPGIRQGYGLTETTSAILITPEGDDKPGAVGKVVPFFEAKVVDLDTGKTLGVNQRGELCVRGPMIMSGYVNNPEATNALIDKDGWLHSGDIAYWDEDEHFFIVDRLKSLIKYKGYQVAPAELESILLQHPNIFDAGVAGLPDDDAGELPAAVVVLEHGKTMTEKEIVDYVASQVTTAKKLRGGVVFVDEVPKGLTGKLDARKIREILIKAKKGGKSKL
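Purified P. pyralis luciferase (10nM final) in 50mM Tris acetate pH 7.5, 10mM Mg acetate, 0.01% Tween-20, 0.05% BSA with 10uM D-luciferin and 10uM ATP. Compounds titrated qHTS. Luminescence imaged on CCD.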
FLuc SDR -ATP = Firefly luciferase (FLuc-C-HiBiT) SDR gain of signal screen - without ATP; shares compounds with FLuc inh-1; Purified FLuc-C-HiBiT, Nano-Glo HiBiT luminescence, no ATP; Potency, µM (series often up to 32.7 µM), for inactives: top-dose activation (signal gain), usual class: activators; hit rate 7.8% among 1,300; AID 1963318, 2024; also: potency is read from the fitted curve at half-maximal effect; nearly all actives have a fitted effect of over 55% in size
FLuc SDR ATP = Firefly luciferase (FLuc-C-HiBiT) SDR gain of signal screen - plus ATP | shares compounds with FLuc inh-1 | purified FLuc-C-HiBiT + ATP, HiBiT complementation luminescence | Potency, µM (titrated, usually from 32.7 µM), for inactives: at the top dose activation (gain of signal), hits mostly activators | hit rate 8.7% among 1,300 | AID 1963319, 2024;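 also: signal reports ligand binding via conformational change of the enzyme rather than luciferase catalysis; potency is read from the fitted curve at half-maximal effect; % of control where 0% means no effect; nearly all actives have a fitted effect of over 55% in size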
FLuc inh-2 = Firefly luciferase (FLuc-C-HiBiT) enzymatic inhibition screen - Functional assay | shares compounds with FLuc inh-1 | purified FLuc-C-HiBiT enzyme, luciferin luminescence | Potency, µM (top dose mostly 32.7 µM), without a hit: top-dose activity change, negative = inhibition, most hits filed as inhibitors | hit rate 42% among 1,300; also: potency is read from the fitted curve at half-maximal effect; % is scaled to controls: 0 for no effect and ±100 for the full control effect; nearly all actives have a fitted effect of over 70% in size
An asterisk follows results filed as active; [ ] = another dose, or the depositor's remark. Shown are actives, neighbours in structure and some others; about 7.3% of the full set was active somewhere. Unless noted, calls follow the shape of the dose curve; as a rule, active = well fitted curve in the direction sought with a large enough effect; inconclusive = small, poorly fitted or top-dose-only effect, or another doubt; inactive = no such curve, though single readings can be large; an effect the other way counts as inactive or inconclusive.

Screening COc1ccc(C(=O)NCCn2cccc2-c2nc(-c3ccccc3)no2)cc1 returned HEK293 viab -18%, HEK cytotox -24%, SNCA expr inh 25%, IP6K1 inhibitor 0, 3T3 cytotox -3%, FLuc inh-1 2.5µM*, FLuc SDR -ATP inconclusive, FLuc SDR ATP inconclusive and FLuc inh-2 2.8µM*.
Screening COC1CCOC2(CCN(C(=O)CCCc3ccccc3)CC2)C1 (centres undefined) returned HEK293 viab 5%[12.5 µM], HEK cytotox -19%, SNCA expr inh -20%, IP6K1 inhibitor 12, 3T3 cytotox -5%, FLuc inh-1 6.3µM*, FLuc SDR -ATP 18%, FLuc SDR ATP inconclusive and FLuc inh-2 inconclusive.
`COc1ccc(-c2cc3c(cn2)CN(C(C)=O)CCN3)cc1` gave FLuc SDR -ATP 28%[49.3 µM], FLuc SDR ATP 18%[49.3 µM] and FLuc inh-2 13µM*.
Screening Cc1ccc2nc(-c3ccc(NC(=O)COc4ccc(Cl)c(C)c4)cc3)sc2c1 returned HEK293 viab -7%, SNCA expr inh 22%, IP6K1 inhibitor 6, FLuc SDR -ATP 16%, FLuc SDR ATP 10% and FLuc inh-2 -11%.
For COCCOCc1nc(C2CCN(C(=O)Nc3ccccc3)CC2)no1 the results were HEK293 viab 1%, HEK cytotox -2%, SNCA expr inh 6%, IP6K1 inhibitor -9, 3T3 cytotox -9% and FLuc inh-1 inactive.
For COc1ccc(CN2C[C@H](O)C[C@H]2c2nc(-c3ccc(OC)cc3)no2)cc1 the results were HEK293 viab -5%[87.6 µM], HEK cytotox inconclusive, SNCA expr inh 83%[87.6 µM], IP6K1 inhibitor 13, 3T3 cytotox -30%[174 µM], FLuc inh-1 11µM*, FLuc SDR -ATP -1%[49.3 µM], FLuc SDR ATP 1%[49.3 µM] and FLuc inh-2 inconclusive.
CCN(c1ncnc2c1cnn2-c1cccc(Cl)c1)C1CCCCC1 was read as HEK293 viab -2%, SNCA expr inh -5%, IP6K1 inhibitor 16, FLuc SDR -ATP 27%, FLuc SDR ATP inconclusive and FLuc inh-2 5.6µM*.
For O[C@@H]1CC(CNCC2CCCC2)(COc2ccc(C(F)(F)F)cn2)C[C@@H]1O (some centres undefined) the results were HEK293 viab 0%, HEK cytotox inconclusive, SNCA expr inh 0%, IP6K1 inhibitor 5, 3T3 cytotox -17% and FLuc inh-1 inactive.

Screening results as filed in PubChem BioAssay.
